Screening results from PubChem BioAssay.
Lassa entry inh: Lassa virus entry inhibition. 300,000 tested, 1.2% active. AID 540256. Potency, µM (highest dose often 37.9 µM), most hits filed as inhibitors. Lassa virus pseudotype entry inhibition, cell reporter; calls by dose curve; tested in HEK293 cells; further: nearly all actives have a fitted effect of over 50% in size
HCMV antiviral: inhibitors of human cytomegalovirus; HFF cells, HCMV-luciferase reporter, 72 h; hits give low values; activity change, negative = inhibition, % at 57.5 µM; 410,000 tested, 4.5% active; AID 1259415; in the data active means activity change below about -60%; inconclusive means no clear call, values can overlap the other calls; inactive means above about -39%
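Inhibition of viral replication was scored as loss of reporter luminescence in HFFs infected with HCMV-luciferase (MOI 1 PFU/cell) for 72 h; compounds tested at 2 doses, normalized to buffer and Salinomycin controls.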
Marburg entry inh: inhibitors of Marburg virus binding or cell entry. Marburg virus pseudotyped entry inhibition, cell reporter. Potency, µM (doses to about 37.8 µM), most hits filed as inhibitors. 300,000 tested, 1.8% active; calls by dose curve; tested in HEK293 cells
FBPA Giardia inh: inhibitors of Giardia lamblia fructose-1,6-bisphosphate aldolase; A8B2U2; 290,000 tested, 0.71% active; Potency, µM (highest dose often 59.6 µM), actives largely listed as inhibitors; AID 2451; purified Giardia FBPA; further: nearly all actives have a fitted effect of over 55% in size
Target sequence (A8B2U2 whole entry, looked up): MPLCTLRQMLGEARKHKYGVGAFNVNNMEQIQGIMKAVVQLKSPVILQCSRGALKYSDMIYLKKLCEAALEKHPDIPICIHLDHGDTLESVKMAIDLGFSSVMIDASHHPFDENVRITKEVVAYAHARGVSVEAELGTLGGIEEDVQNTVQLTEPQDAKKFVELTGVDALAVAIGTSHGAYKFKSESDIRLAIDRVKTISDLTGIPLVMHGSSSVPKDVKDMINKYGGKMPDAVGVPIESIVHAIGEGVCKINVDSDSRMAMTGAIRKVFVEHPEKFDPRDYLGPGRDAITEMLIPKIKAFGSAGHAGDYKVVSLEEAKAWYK
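Giardia FBPA (40 nM reagent) was preincubated 10 min at RT with compound (up to 57.5 uM final), then substrate plus GAPDH/TPI/NAD/arsenate coupling system with diaphorase/resazurin was added; resorufin fluorescence (525/598 nm) was read after 20 min.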
FMDV inh: foot and mouth disease virus antiviral activity; FMDV antiviral cell-based qHTS; Potency, µM (doses to about 57.9 µM), most hits filed as inhibitors; AID 1159524; 410,000 tested, 1.2% active; calls by dose curve; tested in HEK293T cells; further: read-out not given here; nearly all actives have a fitted effect of over 45% in size
HCV inhibitor: blocks hepatitis C virus. Huh7.5.1 HCVcc-Cre infection, luciferase reporter, 44 h. Potency, µM (highest dose often 41.8 µM), actives largely listed as inhibitors. 340,000 tested, 3.4% active. AID 651820
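Antiviral activity was scored by luciferase reporter output from cells infected with HCVcc-Cre (~0.5 moi) in presence of compound, 44 h infection period, cells seeded 1,000/well 4 h prior.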
Each line names hits and unclear results; the compound was inactive in the other large screens; ! = not confirmed by another sample. Only some compounds are listed: those with a hit (about 8.3% of all), similar ones and a draw of the others. Unless noted, the call rests on the fitted dose curve; in most records, active means well fitted curve in the direction sought with a large enough effect; inconclusive means small, poorly fitted or top-dose-only effect, or another doubt; inactive means no such curve, though single readings can be large; an effect the other way counts as inactive or inconclusive.

Oc1ccc(C(=S)N2CCCCC2)cc1Cl	HCMV antiviral -75
CC(C)c1ccc(NC(=O)C2Cc3c(-c4ccco4)ccnc3O2)cc1 (centres undefined)	none (no result: Lassa entry inh, Marburg entry inh, FBPA Giardia inh, HCV inhibitor)
C[C@@H]1CNC(=O)c2c(C(=O)NCc3ccc(CNC(=O)OC(C)(C)C)cc3)ncn21	FMDV inh inconclusive (no result: Lassa entry inh, Marburg entry inh, FBPA Giardia inh, HCV inhibitor)
CN1CCCN(C(=O)/C=C/c2ccc(Cl)cc2Cl)CC1	HCMV antiviral -62, HCV inhibitor inconclusive (no result: Lassa entry inh, Marburg entry inh)
O=C(Nc1ccccc1)c1cnc(N2CCN(Cc3cccc(C(F)(F)F)c3)C2=O)o1	none (no result: Lassa entry inh, Marburg entry inh, FBPA Giardia inh, FMDV inh, HCV inhibitor)
Cc1ccc(/C=N/Nc2cc(C)nc(NCc3ccccc3)n2)cc1	Lassa entry inh inconclusive, Marburg entry inh inconclusive, HCV inhibitor 7.08µM
CCOC(=O)/C=C/C(=O)Nc1ccccc1-c1ccccc1NC(=O)/C=C/C(=O)OCC	Lassa entry inh 13µM, HCMV antiviral -98, Marburg entry inh inconclusive, FMDV inh inconclusive, HCV inhibitor 13µM
Cc1nc2cc(C(=O)OCC(=O)NC(C)C(C)C)ccc2n1-c1ccccc1 (centres undefined)	Lassa entry inh 8.2µM, Marburg entry inh inconclusive
CCOc1ccc(Cc2onc3c2C(=O)CCC3)cc1OCC	HCMV antiviral -89, HCV inhibitor inconclusive
CCCCC/C=C\C/C=C\CCCCCCCCCC(=O)NCCc1ccc(O)c(O)c1	none (no result: Lassa entry inh, HCMV antiviral, Marburg entry inh, FMDV inh, HCV inhibitor)
CCOC(=O)COc1ccc(Br)cc1/C=C/c1[nH]c(=O)[nH]c(=O)c1[N+](=O)[O-]	Lassa entry inh inconclusive, Marburg entry inh inconclusive, FMDV inh 28.2µM
CNC(=O)CN(c1ccc(Oc2ccccc2)cc1)S(=O)(=O)c1ccc(C)cc1	Lassa entry inh 7.1µM (no result: FBPA Giardia inh, HCV inhibitor)
CCc1cc2c(N3CCCCC3)ncnc2s1	FMDV inh inconclusive, HCV inhibitor 11µM
C=COC[C@H]1CN2[C@H](c3ccc(Br)cc3)[C@H](C)CC[C@H]2C(=O)O1	none (no result: Lassa entry inh, HCMV antiviral, FBPA Giardia inh, FMDV inh, HCV inhibitor)
COCCCNc1nc(-c2ccncc2)nc2ccccc12	Marburg entry inh inconclusive, HCV inhibitor 11.2µM
CC(=O)c1ccc(NC(=O)Nc2sc3nc4n(c(=O)c3c2C)CCC(C)CC4)cc1 (centres undefined)	none (no result: Lassa entry inh, FBPA Giardia inh, HCV inhibitor)
COC(=O)CN1C(=O)C(O)(CC(=O)c2ccc(Cl)cc2)c2ccccc21 (centres undefined)	none (no result: Lassa entry inh, Marburg entry inh)
Nc1c(Cl)cc(-c2cn(CCC(=O)O)c(=O)cn2)cc1Cl	none (no result: Lassa entry inh, Marburg entry inh, FBPA Giardia inh, FMDV inh, HCV inhibitor)
O=C(Nc1cccc(Cl)c1)c1csc(C(O)c2cccc(C(F)(F)F)c2)n1 (centres undefined)	none (no result: Lassa entry inh, Marburg entry inh, FBPA Giardia inh, FMDV inh, HCV inhibitor)
FC(F)(F)Oc1ccc(Nc2cc3[nH]c(-c4ccccc4)cc3cn2)cc1	none (no result: Lassa entry inh, Marburg entry inh, FBPA Giardia inh, FMDV inh, HCV inhibitor)
O=C1C(=O)N(c2ccccc2)C(c2ccccc2[N+](=O)[O-])/C1=C(\O)c1ccccc1 (centres undefined)	none
N[C@@H](Cc1cc(-c2ccc(Cl)cc2Cl)cc(CP(=O)(O)O)c1O)C(=O)O	none (no result: Lassa entry inh, HCMV antiviral, Marburg entry inh, HCV inhibitor)
CN1CCc2c(OCC(=O)N3CCCc4ccccc43)cccc2C1=O	Lassa entry inh inconclusive, Marburg entry inh 3.16µM, FMDV inh inconclusive
CCOc1ccc(S(=O)(=O)N2CN(c3cccc(C(C)=O)c3)c3nc4ccccc4nc32)cc1	Lassa entry inh inconclusive, HCMV antiviral -71, HCV inhibitor inconclusive (no result: FBPA Giardia inh)
N#Cc1sc(NCc2ccccc2)nc1Cl	Lassa entry inh inconclusive, Marburg entry inh inconclusive
COc1ccccc1N1CCN(Cc2nc(N)nc(Nc3ccc(C)c(Cl)c3)n2)CC1	Lassa entry inh inconclusive, HCV inhibitor 11.2µM
CCS(=O)(=O)N1CCc2cc(C(=O)NCc3ccc(Cl)cc3)ccc21	none (no result: FBPA Giardia inh, HCV inhibitor)
CCOC(=O)N1CCC(N(C(=O)Nc2ccc(Cl)c(Cl)c2)C(C)CC)CC1 (centres undefined)	Lassa entry inh inconclusive, HCMV antiviral inconclusive, Marburg entry inh inconclusive, FBPA Giardia inh inconclusive, HCV inhibitor 10µM! (no result: FMDV inh)
COc1ccc(/C=C/c2cc(C(=O)O)c3ccccc3n2)cc1	Lassa entry inh inconclusive, Marburg entry inh inconclusive, FMDV inh 2.8µM
CC1CCN(CCCNC(=O)c2cn(C)c3ccc(S(=O)(=O)N4CCCC4)cc3c2=O)CC1	HCMV antiviral -108.0
Cc1cccc(NC(=O)c2ccc(N3C(=O)C4C5C=CC(C6CC56)C4C3=O)cc2)c1 (centres undefined)	FMDV inh 25µM, HCV inhibitor inconclusive (no result: Lassa entry inh, Marburg entry inh)
C[C@H](CO)N1C[C@H](C)[C@@H](CN(C)C)Oc2c(NC(=O)Cc3ccccc3)cccc2C1=O	HCV inhibitor 0.562µM (no result: Lassa entry inh, Marburg entry inh, FBPA Giardia inh)
N#Cc1c(NCc2ccccc2)ccnc1Cl	HCMV antiviral -69 (no result: FBPA Giardia inh)
Cc1noc(C)c1-c1ccc2ncnc(NCC3CCN(C)CC3)c2c1	none (no result: Lassa entry inh, HCMV antiviral, Marburg entry inh, FMDV inh, HCV inhibitor)
CO[C@@H](C(C)C)[C@@H](C)[C@@H]1OC(=O)C[C@@H]1O	none (no result: Lassa entry inh, HCMV antiviral, Marburg entry inh, FMDV inh, HCV inhibitor)
Cc1ccc(-c2csc3ncnc(NCCN4CCOCC4)c23)cc1	Lassa entry inh inconclusive, HCMV antiviral -70, Marburg entry inh 11µM, HCV inhibitor inconclusive
COC(=O)C[C@H](NC(=O)[C@H](C)NC(=O)[C@@H](NC(=O)OCc1ccccc1)C(C)C)C(=O)CF	none (no result: Lassa entry inh, HCMV antiviral, Marburg entry inh, FBPA Giardia inh, HCV inhibitor)
COc1ccc(-c2cn(CCC(=O)O)c(=O)cn2)cc1	none (no result: Lassa entry inh, Marburg entry inh, FBPA Giardia inh, FMDV inh, HCV inhibitor)
O=C(Nc1ccccc1)N(C1=NCCCCS1)c1cccc2ccccc12	none
COC(=O)c1ccc(NC(=O)c2cccc(N3C(=O)C4C5C=CC(C6CC56)C4C3=O)c2)cc1 (centres undefined)	Lassa entry inh inconclusive, Marburg entry inh inconclusive, FMDV inh inconclusive, HCV inhibitor 5µM (no result: FBPA Giardia inh)
